Data published in ChEMBL document CHEMBL1961873, “Compounds: GSK PKIS; Assays: Nanosyn kinase panel” (2012).

Columns and labels:
[1] = target: T1, Mitogen-activated protein kinase 12 (Homo sapiens) (UniProt P53778); conditions: at 1 µM;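 also: values are averaged p38gamma kinase inhibition readings, compounds tested at 1 µM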
T1 sequence (whole entry): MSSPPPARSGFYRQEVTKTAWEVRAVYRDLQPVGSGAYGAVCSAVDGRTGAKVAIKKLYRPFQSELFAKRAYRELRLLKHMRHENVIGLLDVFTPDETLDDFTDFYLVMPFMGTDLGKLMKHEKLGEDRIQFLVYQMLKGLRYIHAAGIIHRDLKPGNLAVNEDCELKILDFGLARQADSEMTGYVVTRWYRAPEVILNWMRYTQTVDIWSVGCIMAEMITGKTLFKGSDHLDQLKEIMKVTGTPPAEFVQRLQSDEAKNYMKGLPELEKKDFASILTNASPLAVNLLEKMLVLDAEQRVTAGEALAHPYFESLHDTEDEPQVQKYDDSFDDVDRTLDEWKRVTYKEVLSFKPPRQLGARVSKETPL

[2] = target: SRSF protein kinase 1 (Homo sapiens) (UniProt Q96SB4); conditions: at 0.1 µM
SRSF protein kinase 1 (Homo sapiens), sequence (Q96SB4 whole entry, canonical isoform): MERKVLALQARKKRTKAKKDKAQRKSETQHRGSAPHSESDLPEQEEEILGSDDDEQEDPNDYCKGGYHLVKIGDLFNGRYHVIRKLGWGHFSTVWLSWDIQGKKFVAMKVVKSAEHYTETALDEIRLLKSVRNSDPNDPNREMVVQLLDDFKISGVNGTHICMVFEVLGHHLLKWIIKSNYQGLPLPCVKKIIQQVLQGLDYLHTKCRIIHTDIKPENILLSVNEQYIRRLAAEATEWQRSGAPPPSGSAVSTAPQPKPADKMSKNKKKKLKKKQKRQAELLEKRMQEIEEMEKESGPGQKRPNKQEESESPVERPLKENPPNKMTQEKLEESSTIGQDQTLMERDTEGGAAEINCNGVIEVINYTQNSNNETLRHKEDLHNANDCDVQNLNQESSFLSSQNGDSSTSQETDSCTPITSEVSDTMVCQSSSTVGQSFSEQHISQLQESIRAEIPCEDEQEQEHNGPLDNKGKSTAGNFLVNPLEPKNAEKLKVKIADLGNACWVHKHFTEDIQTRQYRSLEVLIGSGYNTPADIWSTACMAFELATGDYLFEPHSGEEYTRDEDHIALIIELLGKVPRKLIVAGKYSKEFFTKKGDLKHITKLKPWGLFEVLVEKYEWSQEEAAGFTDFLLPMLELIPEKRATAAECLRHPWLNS

[3] = target: SRSF protein kinase 1 (Homo sapiens) (UniProt Q96SB4); conditions: at 1 µM
[4] = target: Phosphatidylinositol 4,5-bisphosphate 3-kinase catalytic subunit alpha isoform (Homo sapiens) (UniProt P42336); conditions: at 0.1 µM
Phosphatidylinositol 4,5-bisphosphate 3-kinase catalytic subunit alpha isoform (Homo sapiens), sequence (P42336 whole entry, canonical isoform): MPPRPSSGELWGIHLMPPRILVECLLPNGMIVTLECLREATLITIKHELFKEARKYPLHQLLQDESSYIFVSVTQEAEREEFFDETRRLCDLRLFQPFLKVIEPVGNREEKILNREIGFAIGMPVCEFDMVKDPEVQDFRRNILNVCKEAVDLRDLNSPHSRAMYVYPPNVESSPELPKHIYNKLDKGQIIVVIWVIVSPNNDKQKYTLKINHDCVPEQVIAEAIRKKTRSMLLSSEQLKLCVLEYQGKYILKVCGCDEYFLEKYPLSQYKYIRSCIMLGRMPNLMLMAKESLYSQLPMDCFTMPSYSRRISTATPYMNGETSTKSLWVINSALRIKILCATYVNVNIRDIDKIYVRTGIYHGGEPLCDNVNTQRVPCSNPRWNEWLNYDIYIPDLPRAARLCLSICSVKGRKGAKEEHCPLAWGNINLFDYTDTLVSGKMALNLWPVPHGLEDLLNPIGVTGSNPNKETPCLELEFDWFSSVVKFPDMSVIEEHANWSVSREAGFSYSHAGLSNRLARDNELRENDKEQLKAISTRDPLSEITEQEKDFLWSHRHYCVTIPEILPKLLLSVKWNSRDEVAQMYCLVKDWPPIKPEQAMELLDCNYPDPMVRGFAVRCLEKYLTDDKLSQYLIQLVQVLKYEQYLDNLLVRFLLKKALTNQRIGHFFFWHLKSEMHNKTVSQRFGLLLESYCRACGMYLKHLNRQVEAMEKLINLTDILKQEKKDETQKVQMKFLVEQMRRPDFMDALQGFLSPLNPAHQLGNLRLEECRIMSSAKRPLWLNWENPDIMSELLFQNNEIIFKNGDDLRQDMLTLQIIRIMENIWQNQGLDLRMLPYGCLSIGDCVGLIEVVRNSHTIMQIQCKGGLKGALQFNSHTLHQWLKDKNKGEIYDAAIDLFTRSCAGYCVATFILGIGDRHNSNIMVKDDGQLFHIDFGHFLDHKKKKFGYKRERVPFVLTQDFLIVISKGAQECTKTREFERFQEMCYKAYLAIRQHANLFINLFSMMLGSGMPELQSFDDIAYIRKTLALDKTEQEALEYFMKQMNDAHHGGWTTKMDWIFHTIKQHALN

[5] = target: Phosphatidylinositol 4,5-bisphosphate 3-kinase catalytic subunit alpha isoform (Homo sapiens) (UniProt P42336); conditions: at 1 µM
[6] = target: T2, Phosphatidylinositol 4,5-bisphosphate 3-kinase catalytic subunit delta isoform (Homo sapiens) (UniProt O00329); conditions: at 0.1 µM
T2 sequence (whole entry): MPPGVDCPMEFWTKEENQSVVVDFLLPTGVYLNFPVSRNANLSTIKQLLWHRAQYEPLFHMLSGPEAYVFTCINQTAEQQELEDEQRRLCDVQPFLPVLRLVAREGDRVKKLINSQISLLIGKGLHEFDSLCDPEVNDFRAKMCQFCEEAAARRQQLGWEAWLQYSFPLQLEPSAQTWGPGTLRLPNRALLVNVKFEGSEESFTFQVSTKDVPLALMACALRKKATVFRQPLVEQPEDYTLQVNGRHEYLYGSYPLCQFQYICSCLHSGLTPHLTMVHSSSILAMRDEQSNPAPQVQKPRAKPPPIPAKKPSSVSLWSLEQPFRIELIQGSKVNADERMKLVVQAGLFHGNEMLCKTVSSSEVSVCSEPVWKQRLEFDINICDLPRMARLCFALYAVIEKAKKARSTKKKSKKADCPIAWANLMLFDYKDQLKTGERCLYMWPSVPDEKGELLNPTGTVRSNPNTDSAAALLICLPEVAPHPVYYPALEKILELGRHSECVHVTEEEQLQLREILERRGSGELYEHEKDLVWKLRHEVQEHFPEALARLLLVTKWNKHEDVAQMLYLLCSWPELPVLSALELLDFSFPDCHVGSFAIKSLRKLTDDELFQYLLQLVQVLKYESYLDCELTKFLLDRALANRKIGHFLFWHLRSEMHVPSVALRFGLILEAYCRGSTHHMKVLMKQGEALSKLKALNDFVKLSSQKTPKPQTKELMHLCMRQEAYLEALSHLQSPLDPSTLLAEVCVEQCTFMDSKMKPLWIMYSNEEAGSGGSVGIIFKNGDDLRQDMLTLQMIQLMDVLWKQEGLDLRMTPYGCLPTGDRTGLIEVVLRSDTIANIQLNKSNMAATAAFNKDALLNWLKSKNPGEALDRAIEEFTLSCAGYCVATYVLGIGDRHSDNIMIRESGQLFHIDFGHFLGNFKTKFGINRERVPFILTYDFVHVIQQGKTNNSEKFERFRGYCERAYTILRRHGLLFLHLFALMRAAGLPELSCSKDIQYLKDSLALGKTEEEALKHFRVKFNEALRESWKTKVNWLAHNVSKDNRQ

[7] = target: T2, Phosphatidylinositol 4,5-bisphosphate 3-kinase catalytic subunit delta isoform (Homo sapiens); conditions: at 1 µM
[8] = target: Phosphatidylinositol 4-kinase beta (Homo sapiens) (UniProt Q9UBF8); conditions: at 0.1 µM
Phosphatidylinositol 4-kinase beta (Homo sapiens), sequence (Q9UBF8 2-816 limits assumed): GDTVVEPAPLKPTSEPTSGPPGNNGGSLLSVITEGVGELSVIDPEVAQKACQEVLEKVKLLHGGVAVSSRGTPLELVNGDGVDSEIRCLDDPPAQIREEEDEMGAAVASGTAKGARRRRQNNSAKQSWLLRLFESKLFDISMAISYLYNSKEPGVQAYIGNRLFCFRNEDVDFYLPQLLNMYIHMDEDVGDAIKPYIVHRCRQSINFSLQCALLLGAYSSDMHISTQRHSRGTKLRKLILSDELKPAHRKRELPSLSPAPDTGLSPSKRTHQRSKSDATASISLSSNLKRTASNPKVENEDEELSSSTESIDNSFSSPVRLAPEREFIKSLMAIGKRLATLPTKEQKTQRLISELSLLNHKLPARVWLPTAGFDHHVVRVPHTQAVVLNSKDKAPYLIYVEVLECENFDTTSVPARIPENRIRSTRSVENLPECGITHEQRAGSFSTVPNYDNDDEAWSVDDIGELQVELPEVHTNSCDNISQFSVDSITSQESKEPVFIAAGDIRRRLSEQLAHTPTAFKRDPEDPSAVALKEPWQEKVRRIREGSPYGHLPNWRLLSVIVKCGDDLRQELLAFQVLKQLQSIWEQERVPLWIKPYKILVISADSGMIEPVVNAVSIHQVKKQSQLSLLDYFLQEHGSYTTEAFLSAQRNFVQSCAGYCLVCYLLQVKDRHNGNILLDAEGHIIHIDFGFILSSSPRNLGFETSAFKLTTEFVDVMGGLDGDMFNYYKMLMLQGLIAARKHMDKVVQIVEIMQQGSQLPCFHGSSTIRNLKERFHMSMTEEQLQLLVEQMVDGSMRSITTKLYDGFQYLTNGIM

[9] = target: Phosphatidylinositol 4-kinase beta (Homo sapiens) (UniProt Q9UBF8); conditions: at 1 µM
[10] = target: Sphingosine kinase 1 (Homo sapiens) (UniProt Q9NYA1); conditions: at 0.1 µM
Sphingosine kinase 1 (Homo sapiens), sequence (Q9NYA1 whole entry): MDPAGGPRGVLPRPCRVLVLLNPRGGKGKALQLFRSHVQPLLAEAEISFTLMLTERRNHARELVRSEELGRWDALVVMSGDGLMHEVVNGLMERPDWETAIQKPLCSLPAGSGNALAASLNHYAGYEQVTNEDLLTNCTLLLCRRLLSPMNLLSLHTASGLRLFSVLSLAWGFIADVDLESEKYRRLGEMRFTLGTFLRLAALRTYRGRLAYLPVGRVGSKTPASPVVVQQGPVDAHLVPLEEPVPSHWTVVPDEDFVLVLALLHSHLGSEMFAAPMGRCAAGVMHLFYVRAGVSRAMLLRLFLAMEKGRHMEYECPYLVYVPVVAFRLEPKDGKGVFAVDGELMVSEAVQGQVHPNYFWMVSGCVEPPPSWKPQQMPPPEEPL

[11] = target: Sphingosine kinase 1 (Homo sapiens) (UniProt Q9NYA1); conditions: at 1 µM
[12] = target: T3, Sphingosine kinase 2 (Homo sapiens) (UniProt Q9NRA0); conditions: at 0.1 µM
T3 sequence (whole entry): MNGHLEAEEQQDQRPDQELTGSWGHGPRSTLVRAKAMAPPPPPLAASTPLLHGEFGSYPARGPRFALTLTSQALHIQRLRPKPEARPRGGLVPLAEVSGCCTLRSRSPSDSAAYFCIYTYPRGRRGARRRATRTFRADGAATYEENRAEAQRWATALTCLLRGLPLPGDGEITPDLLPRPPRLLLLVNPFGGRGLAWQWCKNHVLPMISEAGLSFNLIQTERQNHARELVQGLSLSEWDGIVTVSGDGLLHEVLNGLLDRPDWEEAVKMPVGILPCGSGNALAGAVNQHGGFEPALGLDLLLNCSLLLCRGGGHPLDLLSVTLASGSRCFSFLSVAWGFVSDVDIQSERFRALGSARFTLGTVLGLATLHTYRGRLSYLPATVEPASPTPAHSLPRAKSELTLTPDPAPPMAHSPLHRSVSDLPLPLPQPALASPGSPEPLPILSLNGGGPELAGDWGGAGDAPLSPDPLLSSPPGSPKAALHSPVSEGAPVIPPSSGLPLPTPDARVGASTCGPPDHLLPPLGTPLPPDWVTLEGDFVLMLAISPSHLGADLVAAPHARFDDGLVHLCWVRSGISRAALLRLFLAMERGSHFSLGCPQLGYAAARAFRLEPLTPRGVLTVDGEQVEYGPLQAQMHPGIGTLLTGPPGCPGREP

[13] = target: T3, Sphingosine kinase 2 (Homo sapiens); conditions: at 1 µM
[14] = target: Casein kinase II subunit alpha (Homo sapiens) (UniProt P68400); conditions: at 0.1 µM
Casein kinase II subunit alpha (Homo sapiens), sequence (P68400 whole entry, looked up): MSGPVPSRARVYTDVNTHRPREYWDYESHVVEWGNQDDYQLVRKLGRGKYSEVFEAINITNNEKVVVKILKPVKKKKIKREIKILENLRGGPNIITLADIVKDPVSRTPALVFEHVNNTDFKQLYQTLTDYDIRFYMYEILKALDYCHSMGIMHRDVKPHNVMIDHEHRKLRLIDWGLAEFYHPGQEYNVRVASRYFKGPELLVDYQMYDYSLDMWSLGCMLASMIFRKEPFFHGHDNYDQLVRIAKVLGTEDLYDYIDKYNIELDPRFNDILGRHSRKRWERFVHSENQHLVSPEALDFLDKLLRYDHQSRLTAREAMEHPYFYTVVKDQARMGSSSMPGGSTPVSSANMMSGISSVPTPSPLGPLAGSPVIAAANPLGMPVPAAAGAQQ

[15] = target: Casein kinase II subunit alpha (Homo sapiens) (UniProt P68400); conditions: at 1 µM
[16] = target: T4, Inhibitor of nuclear factor kappa-B kinase subunit alpha (Homo sapiens) (UniProt O15111); conditions: at 0.1 µM
T4 sequence (whole entry): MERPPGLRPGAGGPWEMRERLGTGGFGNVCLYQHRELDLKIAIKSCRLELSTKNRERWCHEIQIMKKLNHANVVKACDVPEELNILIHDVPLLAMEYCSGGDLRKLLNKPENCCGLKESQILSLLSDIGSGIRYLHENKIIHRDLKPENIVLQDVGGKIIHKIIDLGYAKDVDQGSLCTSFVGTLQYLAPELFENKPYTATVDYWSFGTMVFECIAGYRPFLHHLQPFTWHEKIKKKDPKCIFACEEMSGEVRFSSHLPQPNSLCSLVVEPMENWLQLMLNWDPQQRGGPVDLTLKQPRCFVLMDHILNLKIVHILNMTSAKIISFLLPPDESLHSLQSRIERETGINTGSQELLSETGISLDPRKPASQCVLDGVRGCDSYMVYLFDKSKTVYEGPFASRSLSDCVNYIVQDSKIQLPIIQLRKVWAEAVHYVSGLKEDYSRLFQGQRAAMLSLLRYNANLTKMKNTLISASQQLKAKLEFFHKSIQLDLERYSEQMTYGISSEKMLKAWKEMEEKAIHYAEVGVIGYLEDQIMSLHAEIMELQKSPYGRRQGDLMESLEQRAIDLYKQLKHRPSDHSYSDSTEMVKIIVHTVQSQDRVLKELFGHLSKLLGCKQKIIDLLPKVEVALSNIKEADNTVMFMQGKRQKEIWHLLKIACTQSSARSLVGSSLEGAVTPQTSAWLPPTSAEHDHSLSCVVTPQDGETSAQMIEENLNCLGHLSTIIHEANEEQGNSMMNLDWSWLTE

[17] = target: T4, Inhibitor of nuclear factor kappa-B kinase subunit alpha (Homo sapiens); conditions: at 1 µM
[18] = target: T5, Inhibitor of nuclear factor kappa-B kinase subunit beta (Homo sapiens) (UniProt O14920); conditions: at 0.1 µM
T5 sequence (whole entry): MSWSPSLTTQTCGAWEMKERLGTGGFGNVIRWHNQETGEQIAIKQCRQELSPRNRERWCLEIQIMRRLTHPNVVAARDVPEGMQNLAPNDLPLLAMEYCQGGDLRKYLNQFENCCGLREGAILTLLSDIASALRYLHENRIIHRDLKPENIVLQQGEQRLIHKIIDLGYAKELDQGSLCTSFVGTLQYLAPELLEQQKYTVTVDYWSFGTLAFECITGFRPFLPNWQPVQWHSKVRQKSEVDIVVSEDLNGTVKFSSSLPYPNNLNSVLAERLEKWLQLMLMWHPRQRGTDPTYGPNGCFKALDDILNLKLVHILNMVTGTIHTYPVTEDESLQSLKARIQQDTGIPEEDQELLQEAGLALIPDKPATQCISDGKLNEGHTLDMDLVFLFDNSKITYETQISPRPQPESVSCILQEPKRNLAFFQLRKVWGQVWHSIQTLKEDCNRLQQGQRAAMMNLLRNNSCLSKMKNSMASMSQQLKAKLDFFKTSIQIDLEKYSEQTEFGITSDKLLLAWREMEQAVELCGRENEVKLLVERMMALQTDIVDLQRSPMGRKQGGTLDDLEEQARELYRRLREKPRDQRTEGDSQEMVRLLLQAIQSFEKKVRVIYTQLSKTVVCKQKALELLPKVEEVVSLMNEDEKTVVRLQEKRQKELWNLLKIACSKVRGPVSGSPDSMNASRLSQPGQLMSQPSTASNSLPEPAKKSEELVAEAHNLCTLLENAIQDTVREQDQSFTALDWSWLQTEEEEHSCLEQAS

[19] = target: T5, Inhibitor of nuclear factor kappa-B kinase subunit beta (Homo sapiens); conditions: at 1 µM
[20] = target: T6, Inhibitor of nuclear factor kappa-B kinase subunit epsilon (Homo sapiens) (UniProt Q14164); conditions: at 0.1 µM;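 also: mean inhibition of IKKε reported, from the GSK PKIS dataset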
T6 sequence (whole entry): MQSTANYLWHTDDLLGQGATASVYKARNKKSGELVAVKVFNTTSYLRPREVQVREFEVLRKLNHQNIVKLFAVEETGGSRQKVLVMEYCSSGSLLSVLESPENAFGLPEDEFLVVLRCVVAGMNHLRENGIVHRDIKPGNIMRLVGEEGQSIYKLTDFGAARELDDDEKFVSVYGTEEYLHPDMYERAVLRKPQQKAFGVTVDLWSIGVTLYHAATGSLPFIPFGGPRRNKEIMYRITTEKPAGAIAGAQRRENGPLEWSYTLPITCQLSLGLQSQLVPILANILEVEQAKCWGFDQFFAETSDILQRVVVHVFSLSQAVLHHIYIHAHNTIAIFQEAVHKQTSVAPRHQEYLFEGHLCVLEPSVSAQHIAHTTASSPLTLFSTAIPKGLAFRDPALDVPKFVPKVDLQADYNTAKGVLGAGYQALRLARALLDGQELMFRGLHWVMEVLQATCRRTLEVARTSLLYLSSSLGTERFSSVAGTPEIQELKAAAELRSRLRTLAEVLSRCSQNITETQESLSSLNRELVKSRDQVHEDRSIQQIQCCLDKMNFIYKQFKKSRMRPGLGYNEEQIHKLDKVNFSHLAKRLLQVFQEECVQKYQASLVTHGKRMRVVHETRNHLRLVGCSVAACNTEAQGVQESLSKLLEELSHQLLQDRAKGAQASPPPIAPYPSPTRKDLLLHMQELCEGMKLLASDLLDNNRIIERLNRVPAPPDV

SMILES | inhibition [1] [%] | inhibition [2] [%] | inhibition [3] [%] | inhibition [4] [%] | inhibition [5] [%] | inhibition [6] [%] | inhibition [7] [%] | inhibition [8] [%] | inhibition [9] [%] | inhibition [10] [%] | inhibition [11] [%] | inhibition [12] [%] | inhibition [13] [%] | inhibition [14] [%] | inhibition [15] [%] | inhibition [16] [%] | inhibition [17] [%] | inhibition [18] [%] | inhibition [19] [%] | inhibition [20] [%]
FC(F)(F)c1ccc(-c2nn3ncccc3c2-c2ccnc(Nc3ccc4c(c3)OCCO4)n2)cc1 | 2.26 | 8.18 | 13 | 0.21 | -2.14 | 1.63 | 0.41 | 1.96 | -3.87 | 0.8 | 0.29 | 3.37 | 4.75 | 8.02 | 19.8 | 1.17 | 0.75 | 0.04 | 2.22 | 1.97
CCS(=O)(=O)c1ccc(OC)c(Nc2ncc(-c3cccc(OC)c3)o2)c1 | 2.08 | -1.9 | -1.28 | 1.81 | 2 | 3.48 | 3.98 | 3.39 | -0.15 | -0.07 | 1.37 | 0 | -2 | 5.03 | 29.3 | 5.66 | -4.47 | 3.95 | 1.16 | 0.74
CN(C)CCCn1c(-c2nonc2N)nc2cnccc21 | 3.42 | -2.65 | -4.44 | 2.84 | 5.05 | 1.95 | 4.09 | 0.95 | 3.34 | 2.52 | -0.88 | 0.92 | 0.09 | 1.4 | -1.56 | 5.57 | 4.33 | 6.47 | 4.26 | 4.73
Cc1cc(-c2ccccn2)cc(C)c1/C=C/c1cncc(-c2nn[nH]n2)c1 | 5.02 | -3.94 | -5.12 | 3.8 | 3.72 | 0.41 | -0.48 | -1.8 | 0.81 | 0.97 | 0.83 | 0 | 0 | 7.89 | 6.35 | 5.76 | 7.54 | 4.37 | 6.71 | 7.41
